{"source": "PubChem BioAssay (NCATS)", "note": "Inconclusive results are not listed. Active and inactive are the calls of the source. Calls come from the whole dose curve; as a rule, active = well fitted curve in either direction with a large enough effect (not every such curve was filed as active); inconclusive = small, poorly fitted or top-dose-only effect, or another doubt; inactive = flat fitted curve, though single readings scatter. % is set by controls: 0 for no effect and ±100 for the full control effect."}
{"experiment": "NFAT Signaling Pathway (AID 444)", "conditions": "Jurkat NFAT-bla M1, carbachol, beta-lactamase ratio, 5 h; at 17.2 µM (top of the series) unless noted", "from_the_text": "NCGC Assay Overview: The nuclear factor of activated T cells (NFAT) family of transcription factors has been found primarily in most immune system cells and some other non-immune cells. NFAT plays the immunomodulatory role, primarily in T-cell activation and differentiation. NFAT target genes are also involved in the regulation of apoptosis and differentiation in non-immune cell types. The NFAT sequence was engineered to the upstream of the ?-lactamase reporter gene and transfected into Jurkat cells with co-transfection of muscarinic receptor1 [provided by Invitrogen Corp]. When an extracellular stimulus, such as carbachol, binds to the GPCR M1 receptor, it stimulates a signaling cascade that activates NFAT response element and ?-lactamase expression by phosphorylating the NFAT binding protein. This cell based ?-lactamase reporter gene assay can accurately monitor any changes occurring along the NFAT pathway, and can be used for screening small molecule inhibitor or activator upon activation by carbachol EC50 concentration. A small molecular library were screened in a titration series resulting in AC50s (can be either IC50s or EC50s).\nNCGC Assay Protocol Summary: The cells were prepared in RPMI 1640 medium containing 0.1% dialyzed FBS and 25 mM HEPES at 1.6 x 10^6cell/ml. The assay was performed in 1536-well plate format as follows: 5 ul of cell preparation 23 nl of compounds 1ul of carbachol (final concentration 1 uM) Briefly centrifuge the plates and incubate at 37 °C for 5 hours 1 ul of CCF4 dye mixture Incubate the plates at RT for 1 hour Read the plate in EnVision plate reader (Ex= 405nm, and Em1=460nm and Em2=530nm). The %Activity was determined from the ratio of 460nm/530nm. Data normalization and AC50 calculations were accomplished using GeneData software."}
{"smiles": "C[N+]1(C)CCC[C@H]1C(=O)[O-]", "activity change, negative = inhibition": "-2.21% (inactive)"}
{"smiles": "O=C1O[C@@H]([C@@H](O)CO)[C@@H](O)[C@H]1O", "activity change, negative = inhibition": "-7.5% (inactive)"}
{"smiles": "C[C@@]12CC3CC(N)(C1)C[C@@](C)(C3)C2", "activity change, negative = inhibition": "-7.73% (inactive)"}
{"smiles": "NC[C@@H]1O[C@@H](O[C@H]2[C@H](O)[C@H](O[C@@H]3O[C@H](CO)[C@@H](O)[C@H](N)[C@@H]3O)[C@@H](N)C[C@H]2N)[C@H](N)C[C@@H]1O", "activity change, negative = inhibition": "-7.92% (inactive)"}
{"smiles": "CCOC(=O)C1=C(C)NC(C)=C(C(=O)OC)[C@@H]1c1cccc([N+](=O)[O-])c1", "activity change, negative = inhibition": "-23.9% (inactive)"}
{"smiles": "CCN1CCC[C@@H](OC(=O)C(c2ccccc2)c2ccccc2)C1", "activity change, negative = inhibition": "-80.8% (active)"}
{"smiles": "COc1cc(OC)c2c(c1Cl)O[C@@]1(C2=O)[C@H](C)CC(=O)C[C@@H]1OC", "activity change, negative = inhibition": "-1.63% (inactive)"}
{"smiles": "COc1cc(C2Oc3cc(C4Oc5cc(O)cc(O)c5C(=O)C4O)ccc3OC2CO)ccc1O", "note": "(stereo not given)", "activity change, negative = inhibition": "22.6% (inactive)"}
{"smiles": "CC(=O)[C@@H]1CC[C@@H]2[C@@H]3C[C@H](C)C4=CC(=O)CC[C@@]4(C)[C@H]3[C@H](O)C[C@]21C", "activity change, negative = inhibition": "-5.99% (inactive)"}
{"smiles": "CC(C)(C)CC(C)(C)c1ccc(OCOCCOCCO)c(Cc2cc(C(C)(C)CC(C)(C)C)cc(Cc3cc(C(C)(C)CC(C)(C)C)ccc3OCOCCOCCO)c2OCOCCOCCO)c1", "activity change, negative = inhibition": "-20.3% (inactive)"}
{"smiles": "NS(=O)(=O)c1cc2c(cc1Cl)N[C@@H](C(Cl)Cl)NS2(=O)=O", "activity change, negative = inhibition": "-8.61% (inactive)"}
{"smiles": "N#Cc1cccc(-c2cncnc2-n2ccnc2)c1", "activity change, negative = inhibition": "-7.66% [at 7.69 µM] (inactive)"}
{"smiles": "CC(C)(C)NC[C@@H](O)COc1ccccc1C1CCCC1", "activity change, negative = inhibition": "-6.56% (inactive)"}
{"smiles": "CO[C@]1(NC(=O)C2SC(=C(C(N)=O)C(=O)O)S2)C(=O)N2C(C(=O)O)=C(CSc3nnnn3C)CS[C@H]21", "note": "(stereo not given in full)", "activity change, negative = inhibition": "13.4% (inactive)"}
{"smiles": "COc1cc2nc(N3CCN(C(=O)[C@@H]4CCCO4)CC3)nc(N)c2cc1OC", "activity change, negative = inhibition": "12.6% (inactive)"}
{"smiles": "CC(=O)S[C@H]1CC2=CC(=O)CC[C@@]2(C)[C@H]2CC[C@@]3(C)[C@H](CC[C@]34CCC(=O)O4)[C@@H]12", "activity change, negative = inhibition": "-8.69% (inactive)"}
{"smiles": "CC(=O)CC(=O)[C@@]1(O)CC[C@@H]2[C@@H]3C=C(C)C4=CC(=O)CC[C@@H]4[C@H]3CC[C@]21C", "activity change, negative = inhibition": "-13.4% (inactive)"}
{"smiles": "COc1cc2c(cc1OC)-c1cc3ccc(OC)c(OC)c3c[n+]1CC2", "activity change, negative = inhibition": "-18.1% (inactive)"}
{"smiles": "CS(=O)(=O)c1ccc([C@H](O)[C@H](CO)NC(=O)C(Cl)Cl)cc1", "activity change, negative = inhibition": "1.44% (inactive)"}
{"smiles": "CO[C@]1(NC(=O)[C@H](C(=O)O)c2ccc(O)cc2)C(=O)N2C(C(=O)O)=C(CSc3nnnn3C)CO[C@H]21", "activity change, negative = inhibition": "6.17% (inactive)"}
{"smiles": "C=CC1=C(C(=O)O)N2C(=O)[C@@H](NC(=O)/C(=N\\OCC(=O)O)c3csc(N)n3)[C@@H]2SC1", "activity change, negative = inhibition": "-1.88% (inactive)"}
{"smiles": "Cc1ccccc1N1C(=O)c2cc(S(N)(=O)=O)c(Cl)cc2N[C@H]1C", "activity change, negative = inhibition": "1.02% (inactive)"}
{"smiles": "NC[C@@H]1O[C@H](O[C@H]2[C@H](O)[C@@H](O[C@H]3[C@H](O)[C@H](N)C[C@H](N)[C@H]3O[C@@H]3O[C@H](CO)[C@@H](O)[C@H](O)[C@@H]3N)O[C@H]2CO)[C@@H](N)[C@H](O)[C@@H]1O", "activity change, negative = inhibition": "-6.33% (inactive)"}
{"smiles": "CNC[C@H](O)c1ccc(OC(=O)C(C)(C)C)c(OC(=O)C(C)(C)C)c1", "activity change, negative = inhibition": "1.95% (inactive)"}
{"smiles": "C#C[C@]1(O)CC[C@@H]2[C@H]3CCc4cc(OC)ccc4[C@@H]3CC[C@@]21C", "activity change, negative = inhibition": "-23.4% (inactive)"}
{"smiles": "NC(=O)c1cc[n+](CC2=C(C(=O)[O-])N3C(=O)[C@@H](NC(=O)Cc4cccs4)[C@@H]3SC2)cc1", "activity change, negative = inhibition": "-11% (inactive)"}
{"smiles": "CC1(C)S[C@@H]2[C@H](NC(=O)COc3ccccc3)C(=O)N2[C@H]1C(=O)O", "note": "(tested in a mixture with another compound)", "activity change, negative = inhibition": "-7.06% (inactive)"}
{"smiles": "CC[C@](C)(CN(C)C)OC(=O)c1ccccc1", "activity change, negative = inhibition": "-26.6% (inactive)"}
{"smiles": "CCC(=O)O[C@@]1(C(=O)SCF)[C@@H](C)C[C@H]2[C@@H]3C[C@@H](F)C4=CC(=O)C=C[C@@]4(C)[C@]3(F)[C@@H](O)C[C@]21C", "activity change, negative = inhibition": "-22.7% (inactive)"}
{"smiles": "Nc1ccn([C@@H]2CC[C@H](CO)O2)c(=O)n1", "activity change, negative = inhibition": "-7.49% (inactive)"}
{"smiles": "Cc1nccn1C[C@@H]1CCc2c(c3ccccc3n2C)C1=O", "activity change, negative = inhibition": "-26.8% (inactive)"}
{"smiles": "O=C1CN(/N=C\\c2ccc([N+](=O)[O-])o2)C(=O)N1", "activity change, negative = inhibition": "-2.23% (inactive)"}
{"smiles": "CC[C@H]1NC(=O)c2cc(S(N)(=O)=O)c(Cl)cc2N1", "activity change, negative = inhibition": "-14.6% (inactive)"}
{"smiles": "COc1ccc2c3c([nH]c2c1)[C@@H]1C[C@@H]2[C@@H](C[C@H](O)[C@H](OC)[C@H]2C(=O)O)CN1CC3", "activity change, negative = inhibition": "-14.4% (inactive)"}
{"smiles": "CC(=O)N(C[C@@H](O)CO)c1c(I)c(C(=O)NC[C@@H](O)CO)c(I)c(C(=O)NC[C@@H](O)CO)c1I", "activity change, negative = inhibition": "-8.29% (inactive)"}
{"smiles": "c1ccc2c(c1)CCC[C@@H]2C1=NCCN1", "activity change, negative = inhibition": "4.55% (inactive)"}
{"smiles": "COc1ccc([C@@H]2CC(=O)c3c(O)cc(O[C@H]4O[C@@H](CO[C@H]5O[C@@H](C)[C@@H](O)[C@@H](O)[C@@H]5O)[C@@H](O)[C@@H](O)[C@@H]4O)cc3O2)cc1O", "activity change, negative = inhibition": "6.75% (inactive)"}
{"smiles": "CC(C)(CS)C(=O)N1CCC[C@H]1C(=O)O", "activity change, negative = inhibition": "-3.44% (inactive)"}
{"smiles": "C[C@H](Oc1ccccc1)C(=O)N[C@@H]1C(=O)N2[C@@H]1SC(C)(C)[C@@H]2C(=O)O", "activity change, negative = inhibition": "-0.496% (inactive)"}
{"smiles": "O=C(O)[C@@H]1[C@@H]2C[C@H]3c4[nH]c5ccccc5c4CCN3C[C@@H]2CC[C@@H]1O", "activity change, negative = inhibition": "-27% (inactive)"}
